# Test results reported in ChEMBL document CHEMBL1157539, “Thousands of chemical starting points for antimalarial lead identification” (Nature, 2010).
# Several values for one entry are separate records, joined by “and”; a condition that tells them apart may be missing. Identical values can stand only once.
# System: HepG2
# Test: GSK_TCMDC: Percent inhibition of human HepG2 cell line. Test compounds present at 10uM.
# Format: functional
row,SMILES,Inhibition
1,Cc1[nH]c(C)c(C(F)(F)F)c(=O)c1-c1ccc(Oc2ccc(OC(F)(F)F)cc2)cc1,0%
2,COc1ccc(NC(=O)/C=C/c2ccccc2Cl)cc1OCCN1CCC(N2CCN(C)CC2)CC1,19%
3,O=C(Nc1cccc(Oc2ccccc2)c1)N[C@H]1CCN(Cc2ccc(OCCCN3CCCCC3)cc2)C1,94%
4,COCCCNC(=O)C1CCN(C(c2ccc(Cl)cc2)c2ccc(Cl)cc2)CC1,5%
5,CC(=O)c1ccc2c(c1)C(NC(=O)c1cccc(Cl)c1Cl)C(CO)C(C)(C)O2 (stereo not given),5%
6,O=C(O)C(F)(F)F.O=[N+]([O-])c1cccc(CNC2CCN(Cc3ccc(-c4ccccc4)cc3)CC2)c1,25%
7,COc1ccc2c(NN=Cc3ccc(F)cc3)ccnc2c1,14%
8,CN1CCN(c2cc3c(cc2Br)CCN3C(=O)Nc2ccc(-c3cnc4ccccc4c3)cc2)CC1,100%
9,N#Cc1ccc(N2CCN(C(=O)c3cccc(-c4noc(C(F)(F)F)n4)c3)CC2)nc1,18%
10,Cl.Cn1c(=O)n(C)c2cc(CNCCNc3ccnc4cc(Cl)ccc34)ccc21,17%
11,CCCCNc1nc(NCCCC)c2c(C)c(Cc3ccccc3)c(NCCCC)nc2n1.Cl,69%
12,COCCNCc1ncsc1-c1ccc2c(Nc3cc(O)c(Cl)cc3F)ccnc2c1,0%
13,CC(Cc1ccc(C(=O)N2CCN(C(=O)c3ccc(CC(C)NCCc4cccc(Cl)c4)cc3)CC2)cc1)NCCc1cccc(Cl)c1 (stereo not given),99%
14,COc1ccc2nc(-c3ccc(C(=O)NCCCN4CCN(c5cc(Cl)ccc5OC)CC4)cc3)[nH]c2c1,0%
15,CN1CCN(Cc2ccc(-c3cccc(-c4nc5ccccc5[nH]4)c3)cc2)CC1.O=C(O)C(F)(F)F,21%
16,O=C(Nc1ccc2c(c1)CCC2)c1cccc(CN2CCCN(Cc3cccc(O)c3)CC2)c1.O=C(O)C(F)(F)F,10%
17,N#Cc1ccccc1S(=O)(=O)N1CCCC(CNC(=O)[C@H](CC2CCCCC2)NC(=O)c2cc3ccccc3s2)C1 (stereo not given in full),9%
18,Cc1ccccc1OCC(=O)Nc1ccc(-c2nc3cc4ccccc4cc3[nH]2)cc1,24%
19,Cc1cccc(CNc2nc(C)cc(N[C@@H](Cc3ccccc3)C(=O)NCCOc3ccccc3)n2)c1.O=C(O)C(F)(F)F,28%
20,Cc1ccc2oc3cc(-c4nnn[nH]4)ccc3c(=O)c2c1,2%

row,SMILES,Inhibition
1,O=c1ccccn1CCCC1CCCCN1 (stereo not given),0%
2,CC1(C)C2C=C(CN3CCC(NC(=O)Nc4ccc(Cl)c(Cl)c4)CC3)C1CC2 (stereo not given),28%
3,CCNc1cc(C(=O)N[C@@H](Cc2ccccc2)[C@H](O)CNC(C)CCCC(C)C)cc(N2CCCS2(=O)=O)c1.O=CO (stereo not given in full),2%
4,CC(=O)Nc1ccc(C(=O)NC2CCN(c3ccnc4cc(Cl)ccc34)CC2)cc1.O=C(O)C(F)(F)F,5%
5,C=CCn1c(SCC(=O)Nc2cc(Cl)ccc2Cl)nc2sc(C)cc2c1=O,8%
6,O=c1cc(NCCCNCc2cc(Cl)cc(Cl)c2OCc2ccccc2)[nH]c2ccccc12,0%
7,COc1cc2nc(C)nc(Nc3ccc(Cc4ccccc4)cc3)c2cc1OC.Cl,16%
8,Cl.NC(=O)c1cccc(Nc2nccc(Nc3ccc(Oc4ccc5ccccc5c4)cc3)n2)c1,15%
9,O=C(NCCCCN1CCCC2c3ccc(O)cc3CCC21)c1ccc(-c2ccccc2)cc1 (stereo not given),32% and 26%
10,CCCCCCN1CCN(Cc2cccc(NC(=O)c3cc4ccccc4s3)c2)CC1.O=C(O)C(F)(F)F,20%
11,Cc1ccc2c(=NN=Cc3ccc(N(C)C)cc3)cc(C)[nH]c2c1,0%
12,O=C(O)c1cc(C(F)(F)F)co1,0%
13,O=C(NC1CCN(CCC[C@]2(c3ccc(Cl)c(Cl)c3)CCCN(C(=O)c3ccccc3)C2)CC1)c1ccc(F)cc1,52%
14,C=Cc1sc(CNCCCNc2cc(=O)c3ccccc3[nH]2)c(C)c1Br,0%
15,COc1cc(NC(=O)c2cc([N+](=O)[O-])ccc2NC(=O)CNC2CCCCC2C)cc(OC)c1 (stereo not given),0%
16,Cn1c(Cc2ccccc2)nnc1Sc1ccc(C#N)c([N+](=O)[O-])c1,0%
17,CC(C)c1ccc2oc(-c3ccc(NC(=O)c4ccc([N+](=O)[O-])o4)cc3)nc2c1,99%
18,Cc1cnc(N)c(/C=C/c2cncc(C(=O)NCCc3ccc(Cl)cc3Cl)c2)c1.Cl,2%
19,O=C(Cc1cccc(Cl)c1)Nc1cccc(-c2c[nH]c3nc(Nc4ccccc4)ncc23)c1.O=C(O)C(F)(F)F,5%
20,Cc1cc(NC(=O)c2ccco2)ccc1OC1CCN(Cc2ccc(C#N)cc2)CC1.O=C(O)C(F)(F)F,2%
